Whole data set: some 9,900 sequences, median “r (bound/input frequency ratio)” near 0.7, cut for the highest 2% near 6.5. This excerpt belongs to a sample that is enriched for the highest values.

B1: ENSMUSG00000042529.395|Kcnj12 (ssRNA)
RNA: GGGAGUUCUACAGUCCGACGAUCGCUUCGAUAUCCGCAUGCUACCCUGCCCUGCCCUGGUUAUGCAGGCUGUACGACGCAGUGUGCAUCAGUCUGAGGAGUCUGGUGGUAAGUAAGCCUCUGCAGCAGACCCUGUCGGAGGCCAUGGGGGCGUGUGUGUGUGUGUGUGUGUGUGUGUGUGUGUGUGUGUGUGUGUGUGUGUGUGAACAUGUGUGAGGGUGUGGAGGUCCCAGGGUGUGUGUAUGUGAAUGUCAGUGGCUUGGGUGCUGUGUGGAGAGAGAGAGAGAGAGAGAGAGAGAGAGAGCUCUUGCGGUCGCACUAGUGUGGAAUUCUCGGGUGUCAAGG
B2: ENSMUSG00000042529.396|Kcnj12 (ssRNA)
RNA: GGGAGUUCUACAGUCCGACGAUCGCUUCGAUAUCCGCAUGCUACCUGCCCUGGUUAUGCAGGCUGUACGACGCAGUGUGCAUCAGUCUGAGGAGUCUGGUGGUAAGUAAGCCUCUGCAGCAGACCCUGUCGGAGGCCAUGGGGGCGUGUGUGUGUGUGUGUGUGUGUGUGUGUGUGUGUGUGUGUGUGUGUGUGUGUGAACAUGUGUGAGGGUGUGGAGGUCCCAGGGUGUGUGUAUGUGAAUGUCAGUGGCUUGGGUGCUGUGUGGAGAGAGAGAGAGAGAGAGAGAGAGAGAGAGAGAGAGCUCUUGCGGUCGCACUAGUGUGGAAUUCUCGGGUGUCAAGG
B3: ENSMUSG00000042529.390|Kcnj12 (ssRNA)
RNA: GGGAGUUCUACAGUCCGACGAUCGCUUCGAUAUCCGCAUGCUAGGCCACAGACAUGAUCAGUCCGACUUGAGUCCCUGCCCUGCCCUGGUUAUGCAGGCUGUACGACGCAGUGUGCAUCAGUCUGAGGAGUCUGGUGGUAAGUAAGCCUCUGCAGCAGACCCUGUCGGAGGCCAUGGGGGCGUGUGUGUGUGUGUGUGUGUGUGUGUGUGUGUGUGUGUGUGUGUGUGUGUGUGAACAUGUGUGAGGGUGUGGAGGUCCCAGGGUGUGUGUAUGUGAAUGUCAGUGGCUUGGGUGCUGUGUGGCUCUUGCGGUCGCACUAGUGUGGAAUUCUCGGGUGUCAAGG
B4: ENSMUSG00000042529.414|Kcnj12 (ssRNA)
RNA: GGGAGUUCUACAGUCCGACGAUCGCUUCGAUAUCCGCAUGCUAGUGUGUGUGUGUGUGUGUGUGUGUGUGUGUGUGUGUGUGUGUGUGUGAACAUGUGUGAGGGUGUGGAGGUCCCAGGGUGUGUGUAUGUGAAUGUCAGUGGCUUGGGUGCUGUGUGGAGAGAGAGAGAGAGAGAGAGAGAGAGAGAGAGAGAGAGAGAGAGAGAGAGCUGCACAGGAUGAAGCAGCUGCCCUGAGCCCAUCUGGUGCUGUGCACCUGGUCCUUGUCCAGCCGAGGGCCUGGGGGCAGAAGAACACACCAUACUCUUGCGGUCGCACUAGUGUGGAAUUCUCGGGUGUCAAGG
B5: ENSMUSG00000043670.183|Diras1 (ssRNA)
RNA: GGGAGUUCUACAGUCCGACGAUCGCUUCGAUAUCCGCAUGCUAGACAGAAUCUGAGCCUCUUUGCUGGUCAUGUGUACUCUGGAGACUGUCCCCCAUGUCUGCCCUGAGUUACGGAGCCCCUGUGGUAUCUGCGAGACUGUCCAGGAGACUUGAGUGGCUCCUGGGCCUGUGUCCCACCCAGAUGAGGGUGACUUAGAAUUCUGUGUUUAUGUGCCUGUGUGUGUGGAUGGGUGUGUGUCUGUCUUGGGAUGGGGUGUUCUUGCACCACUUUGUGUUCUUAGUGAGACCACAGUGUAAGUGGCCUCUUGCGGUCGCACUAGUGUGGAAUUCUCGGGUGUCAAGG
B6: ENSMUSG00000042529.391|Kcnj12 (ssRNA)
RNA: GGGAGUUCUACAGUCCGACGAUCGCUUCGAUAUCCGCAUGCUAAGACAUGAUCAGUCCGACUUGAGUCCCUGCCCUGCCCUGGUUAUGCAGGCUGUACGACGCAGUGUGCAUCAGUCUGAGGAGUCUGGUGGUAAGUAAGCCUCUGCAGCAGACCCUGUCGGAGGCCAUGGGGGCGUGUGUGUGUGUGUGUGUGUGUGUGUGUGUGUGUGUGUGUGUGUGUGUGUGUGAACAUGUGUGAGGGUGUGGAGGUCCCAGGGUGUGUGUAUGUGAAUGUCAGUGGCUUGGGUGCUGUGUGGAGAGAGCUCUUGCGGUCGCACUAGUGUGGAAUUCUCGGGUGUCAAGG
B7: ENSMUSG00000042529.413|Kcnj12 (ssRNA)
RNA: GGGAGUUCUACAGUCCGACGAUCGCUUCGAUAUCCGCAUGCUAGUGUGUGUGUGUGUGUGUGUGUGUGUGUGUGUGUGUGUGUGUGUGUGUGUGUGAACAUGUGUGAGGGUGUGGAGGUCCCAGGGUGUGUGUAUGUGAAUGUCAGUGGCUUGGGUGCUGUGUGGAGAGAGAGAGAGAGAGAGAGAGAGAGAGAGAGAGAGAGAGAGAGAGAGAGCUGCACAGGAUGAAGCAGCUGCCCUGAGCCCAUCUGGUGCUGUGCACCUGGUCCUUGUCCAGCCGAGGGCCUGGGGGCAGAAGAACACCUCUUGCGGUCGCACUAGUGUGGAAUUCUCGGGUGUCAAGG
B8: ENSMUSG00000042529.392|Kcnj12|56:60;127:179;184:189;193:197;209:219;242:247 (ssRNA)
RNA: GGGAGUUCUACAGUCCGACGAUCGCUUCGAUAUCCGCAUGCUAGAUCAGUCCGACUUGAGUCCCUGCCCUGCCCUGGUUAUGCAGGCUGUACGACGCACACACCAUCAGUCUGAGGAGUCUGGUGGUAAGUAAGCCUCUGCAGCAGACCCUGUCGGAGGCCAUGGGGGCCACACACACACACACACACACACACACACACACACACACACACACACACACACAACAACACACAGGCACACGAGGUCCCAGGCACACACAUACUGAAUGUCAGUGGCUUGGGUGCACACACGAGAGAGAGAGAGCUCUUGCGGUCGCACUAGUGUGGAAUUCUCGGGUGUCAAGG
B9: ENSMUSG00000042529.394|Kcnj12 (ssRNA)
RNA: GGGAGUUCUACAGUCCGACGAUCGCUUCGAUAUCCGCAUGCUAUUGAGUCCCUGCCCUGCCCUGGUUAUGCAGGCUGUACGACGCAGUGUGCAUCAGUCUGAGGAGUCUGGUGGUAAGUAAGCCUCUGCAGCAGACCCUGUCGGAGGCCAUGGGGGCGUGUGUGUGUGUGUGUGUGUGUGUGUGUGUGUGUGUGUGUGUGUGUGUGUGUGAACAUGUGUGAGGGUGUGGAGGUCCCAGGGUGUGUGUAUGUGAAUGUCAGUGGCUUGGGUGCUGUGUGGAGAGAGAGAGAGAGAGAGAGAGAGCUCUUGCGGUCGCACUAGUGUGGAAUUCUCGGGUGUCAAGG
B10: ENSMUSG00000042529.389|Kcnj12 (ssRNA)
RNA: GGGAGUUCUACAGUCCGACGAUCGCUUCGAUAUCCGCAUGCUAGAUGCUGGCCACAGACAUGAUCAGUCCGACUUGAGUCCCUGCCCUGCCCUGGUUAUGCAGGCUGUACGACGCAGUGUGCAUCAGUCUGAGGAGUCUGGUGGUAAGUAAGCCUCUGCAGCAGACCCUGUCGGAGGCCAUGGGGGCGUGUGUGUGUGUGUGUGUGUGUGUGUGUGUGUGUGUGUGUGUGUGUGUGUGUGAACAUGUGUGAGGGUGUGGAGGUCCCAGGGUGUGUGUAUGUGAAUGUCAGUGGCUUGGGUGCUCUCUUGCGGUCGCACUAGUGUGGAAUUCUCGGGUGUCAAGG
B11: ENSMUSG00000022095.20|Fam160b2 (ssRNA)
RNA: GGGAGUUCUACAGUCCGACGAUCGCUUCGAUAUCCGCAUGCUAGGUGGGGGAAGAUUCCUGCCUGUGUACUUCUGCCCACGGGCAGUCUCCUGCCUGGCCAUGCUGCCACUCUGUCCUCCAUGCCGGGGACUUCAGCUGCAGGACACCUCACCUGUUGACCCCACGAGCUGAGGUUUCAAGGAGGUGCUGGCUCCUAAGGCAGUGGUAUUCUUGGAGCCUUUUAGAGGAGCUAGAGGAUGGCCAGUGAGCGCCUAGAUGCUGCCCUGCAUGUGUUGCGUGACUAUCUCUGCUAUAUUGUGACCCUCUUGCGGUCGCACUAGUGUGGAAUUCUCGGGUGUCAAGG
B12: ENSMUSG00000058297.107|Spock2|69:74 (ssRNA)
RNA: GGGAGUUCUACAGUCCGACGAUCGCUUCGAUAUCCGCAUGCUAUGAGGCAGGACCUGUACACACAGCAAGGCUUACUAUCCGUCUCCUGACAUCCGAAGAGCUCGUCGCAGCACACACUAAUGGCCCUUGGGCUGCACGUGGUUAAGCAUAGCUGUCUCUGUGGCCCAACACAAAGAGGUAAACUUACUUAAAACACAGGGGUUUUGUUGCUGUUUGUUUUUUGUUAGUUUGUUUGUUGAUAAUUGGAUUGAGGAGUUAAUCCUCUGUCACAAUGUCAAAAGCAUGGACAUCCCUGAUAGAUUCUCUUGCGGUCGCACUAGUGUGGAAUUCUCGGGUGUCAAGG
B13: ENSMUSG00000061578.1365|Ksr2|224:228 (ssRNA)
RNA: GGGAGUUCUACAGUCCGACGAUCGCUUCGAUAUCCGCAUGCUACAGGACAGCCCAGCUUCCCACUCCAGACAUGUUGUUCUUACAUCUCUGACCCAGUGAUCUUUCUAGGGGUCUGUCACAUGUCCCAACAGGUGGACAGCUCUCCAAGUCACCAACCUGAGGAAAAUAUCCCUCCUUGUAAAAAGGCUUUCUCUUUGUAAAUGAUUCUGUUGCCUUUUUCUAAACACAAAGUAUAUAUACCUAUAAAUGCUAUAUAUAUUAUAUAACACAAUAUACAUAAAGACUACUUCUUGUACAGCCCUCUCUUGCGGUCGCACUAGUGUGGAAUUCUCGGGUGUCAAGG

TDP-43, sequence (Q13148 whole entry): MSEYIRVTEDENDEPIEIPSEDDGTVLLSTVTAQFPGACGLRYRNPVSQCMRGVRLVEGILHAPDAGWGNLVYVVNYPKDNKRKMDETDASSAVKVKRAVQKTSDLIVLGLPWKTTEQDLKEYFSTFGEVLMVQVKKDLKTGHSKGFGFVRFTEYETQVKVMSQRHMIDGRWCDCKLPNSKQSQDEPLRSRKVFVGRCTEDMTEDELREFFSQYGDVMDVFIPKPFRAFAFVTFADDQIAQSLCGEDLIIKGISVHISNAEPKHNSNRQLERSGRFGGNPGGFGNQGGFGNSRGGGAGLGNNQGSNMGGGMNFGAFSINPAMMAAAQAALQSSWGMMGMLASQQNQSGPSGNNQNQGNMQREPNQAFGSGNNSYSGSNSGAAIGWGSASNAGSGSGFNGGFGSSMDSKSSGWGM

This experiment addresses TDP-43 (Homo sapiens, UniProt Q13148 1-414). Briefly: RNA Bind-n-Seq with designed 260-mer pool; 25 mM Tris-HCl, 150 mM KCl, 3 mM MgCl2, BSA (printed 500 mg/mL), 20 units/mL SUPERase IN; pH not stated; 500 nM RNA pool, 1 h, 4 C; TDP-43 5, 50, 500 nM; high values mean tight binding. The settings on record: protein: recombinant; tags: SBP (GST cleaved off with PreScission; pGEX-GST-SBP). A digest of the protocol: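 Streptavidin beads captured recombinant SBP-tagged TDP-43 at 5, 50 or 500 nM, and the beads were incubated for 1 h at 4 °C with 500 nM of an in vitro-transcribed pool of 260-nt 3′ UTR oligos in 25 mM Tris-HCl, 150 mM KCl, 3 mM MgCl2, BSA and SUPERase IN. After washing, bound RNA was eluted with biotin, reverse transcribed, PCR-amplified and sequenced. Binding is reported as R, the mapped-read-normalized abundance of each oligo in the bound sample divided by its abundance in the input. Two independent protein batches served as duplicates.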
Take B1: the binding signal is 5.73 R (bound/input frequency ratio).

On to B2, for which the binding signal was 7.9 R (bound/input frequency ratio).

Consider B3, for which the binding signal is 8.92 R (bound/input frequency ratio).

Regarding B4, the binding signal is 5.01 R (bound/input frequency ratio).

In the case of B5, the binding signal is 5.8 R (bound/input frequency ratio).

Consider B6, for which the binding signal is 10.1 R (bound/input frequency ratio).

For the molecule B7, the binding signal is 4.88 R (bound/input frequency ratio).

Consider B8, for which the binding signal is 2.98 R (bound/input frequency ratio).

B9: the binding signal was 5.55 R (bound/input frequency ratio).

Consider B10, for which the binding signal was 7.39 R (bound/input frequency ratio).

B11: the binding signal was 0.487 R (bound/input frequency ratio).

As to B12, the binding signal is 1.04 R (bound/input frequency ratio).

Turning to B13, the binding signal is 0.125 R (bound/input frequency ratio).

Values taken from publication PMC12864922, “TDP-43 directly inhibits mRNA accumulation in neurites through modulation of mRNA stability”.
